Compounds with a hit are over-represented: about 8% of the library has one in this group of screens.
Marburg entry – qHTS for Inhibitors of binding or entry into cells for Marburg Virus | Marburg virus pseudotype entry/binding inhibition, cell-based | Potency, µM (top dose mostly 49.2 µM), for the others: at the top dose activity change, negative = inhibition, actives largely listed as inhibitors | 6.5% of 18,000 active
Lassa entry – qHTS for Inhibitors of binding or entry into cells for Lassa Virus | Lassa virus pseudotyped entry inhibition, cell-based qHTS | Potency, µM (highest dose often 49.2 µM), for the others: at the top dose activity change, negative = inhibition, usual class: inhibitors | 4.1% of 18,000 active | AID 720533, 2013
Numbers without * were called inactive; ! = not confirmed by another sample; [ ] = remark or other dose. The call rests on the fitted dose curve; tested in HEK293 cells. On the % scale 0 is the no-effect control and ±100 the full control effect; potency means the concentration at half of the fitted maximal effect.

For CN(C)Cc1ccccc1-c1ccc2ncnc(NCc3cccs3)c2c1 the results were Marburg entry 8.91µM* and Lassa entry -5.0%.
`C=C1C2CC[C@@]3(C)C(c4ccoc4)OC(=O)C[C@@]13OC1CC(O)C(C)(C)C(CC(=O)OC)[C@@]12C` (some centres not stated) gave Marburg entry 8.6% and Lassa entry 0.8%.
For c1nc(NC2CCNCC2)c2cc(-c3ccc4c(c3)OCO4)ccc2n1 the results were Marburg entry inconclusive and Lassa entry -4.7%.
CC1(C)C(=O)NC2=C1C(=O)C(=O)c1ccccc12 was read as Marburg entry 3.98µM* and Lassa entry 12.6µM*.
Screening O=C(CCl)c1ccc(Cl)cc1Cl returned Marburg entry 8.91µM* and Lassa entry 12.6µM*.
Screening Cc1cc(OCCOCC[N+](C)(C)Cc2ccccc2)ccc1C(C)(C)CC(C)(C)C returned Marburg entry 22.4µM* and Lassa entry 25.1µM*.
Screening CCOC(=O)[C@H](CCc1ccccc1)N[C@H]1CCc2ccccc2N(CC(=O)O)C1=O returned Marburg entry 14.1µM*! and Lassa entry 4.3%.
C=CCOC(=O)NC(c1ccc(F)c(F)c1)C(C(C)=O)C(=O)OC (configuration not stated) was read as Marburg entry -17.9% and Lassa entry -3.2%.
For CCCCC/C=C\C/C=C\C/C=C\C/C=C\CCCC(=O)NCC(=O)O the results were Marburg entry -56.2% and Lassa entry inconclusive.
Cc1cc2oc(=O)cc(-c3ccccc3)c2c(C)c1-c1ccc(C(F)(F)F)cc1 was read as Marburg entry 3.6% and Lassa entry -3.9%.
CN(Cc1ccc2c(c1)CN(C(=O)c1cccc(N(C)C)c1)CCO2)Cc1cc(C2CC2)n[nH]1 was read as Marburg entry inconclusive and Lassa entry -10.1%.
For COc1cccc(C2(CC(=O)N3CCC(c4nc5ccc(F)cc5[nH]4)CC3)CC(=O)N(C)C2=O)c1 (configuration not stated) the results were Marburg entry 5.8% and Lassa entry -6.5%.
Screening CN1CCN(C2=Nc3cc(F)ccc3Cc3ccccc32)CC1 returned Marburg entry inconclusive and Lassa entry -9.7%.
CN(C)[C@H]1CCN([C@H]2C[S+](=O)([O-])N[C@H]2COCc2ccccc2)C1 was read as Marburg entry 22.1% and Lassa entry 0.7%.
COc1cc2c(cc1OC)[C@H](C)NCC2 was read as Marburg entry -18.8%[17.8 µM] and Lassa entry 5.1%[17.8 µM].
For CCCCC/C=C\C/C=C\C/C=C\C/C=C\CCCC(=O)Nc1ccc(O)cc1 the results were Marburg entry inconclusive and Lassa entry 31.6µM*.
`Cc1ccc(C2(O)CCN(CCCC(=O)c3ccc(F)cc3)CC2)cc1` gave Marburg entry inconclusive and Lassa entry -18.0%.
For COC[C@@H]1N[S+](=O)([O-])c2ccc(Br)cc2O[C@@H]1c1ccccc1 the results were Marburg entry -6.7% and Lassa entry -7.8%.
`C=C1C[C@H]2[C@@H]3C=C(C)C4=CC(=O)CC[C@]4(C)[C@H]3CC[C@]2(C)[C@@]1(OC(C)=O)C(C)=O` gave Marburg entry 12.6µM*! and Lassa entry inconclusive.
CCNC(=O)NCCCOc1cccc(CN2CCCCC2)c1 was read as Marburg entry 9.2% and Lassa entry inconclusive.
For N=C1N=C(N)c2cc3ccccc3cc21 the results were Marburg entry 20µM* and Lassa entry 35.5µM*.
COc1cc(-c2ccc(-[n+]3nc(-c4ccccc4)nn3-c3ccc([N+](=O)[O-])cc3)c(OC)c2)ccc1-[n+]1nc(-c2ccccc2)nn1-c1ccc([N+](=O)[O-])cc1 was read as Marburg entry 14.1µM* and Lassa entry 14.1µM*.
`O=C(NCC1Cc2cccc(-c3cnccn3)c2O1)c1ccc2c(c1)OCCO2` (configuration not stated) gave Marburg entry 29.4% and Lassa entry 32.3%.
CC(C(=O)O)c1cccc(Oc2ccccc2)c1 (configuration not stated) was read as Marburg entry -7.5% and Lassa entry 18.4%.
Screening CC(=O)Nc1ccc(-c2nc3ccc(Cl)cc3[nH]2)cc1 returned Marburg entry 70.6% and Lassa entry -4.8%.
COc1cc(OC)c(C(C)=O)c(O)c1C was read as Marburg entry -1.1% and Lassa entry 21.5%.
`CN(CCOc1ccc(NS(C)(=O)=O)cc1)CCc1ccc(NS(C)(=O)=O)cc1` gave Marburg entry 5.5% and Lassa entry -2.7%.
`OC1OC[C@@H](O)[C@@H](O)[C@@H]1O` (some centres not stated) gave Marburg entry 6.1% and Lassa entry -1.1%.
For CCC(=O)O[C@](Cc1ccccc1)(c1ccccc1)[C@H](C)CN(C)C the results were Marburg entry 28.2µM* and Lassa entry -13.4%.
For Fc1ccc(C(c2ccc(F)cc2)N2CCN(C/C=C\c3ccccc3)CC2)cc1 the results were Marburg entry 14.1µM* and Lassa entry inconclusive.
`CCOC(=O)C1OC1C(=O)NC(CC(C)C)C(=O)NCCC(C)C` (configuration not stated) gave Marburg entry 3.55µM* and Lassa entry -3.4%.
`C[C@]12CC[C@H](O)C[C@H]1CC[C@@H]1[C@@H]2CC[C@]2(C)[C@@H](c3ccc(=O)oc3)C[C@H]3O[C@]132` gave Marburg entry 2.51µM* and Lassa entry 2.82µM*.
Screening Fc1ccc(-c2ncn(C3CCNCC3)c2-c2ccnc(Oc3ccc(F)c(F)c3)n2)cc1 returned Marburg entry 3.53µM* and Lassa entry inconclusive.
Cc1ncc2c(c1CNC(=O)c1ccccc1F)CCN(C(=O)c1[nH]c3ccc(Cl)cc3c1C)C2 was read as Marburg entry inconclusive and Lassa entry 10µM*.
`CCn1c(-c2nonc2N)nc2ccc(F)cc21` gave Marburg entry inconclusive and Lassa entry -9.9%.
For C#C[C@]1(O)CC[C@H]2[C@@H]3CCC4=CC(=O)CCC4=C3C=C[C@@]21CC the results were Marburg entry 7.0% and Lassa entry inconclusive.
NCCCCCCCCCCNS(=O)(=O)c1cccc2c(Cl)cccc12 was read as Marburg entry 9.5% and Lassa entry inconclusive.
Screening c1ccc2c(c1)SCc1c-2[nH]c2ccccc12 returned Marburg entry 11.2µM* and Lassa entry inconclusive.
Screening O=C1NCN(c2ccccc2)C12CCN(C[C@H]1COc3ccccc3O1)CC2 returned Marburg entry 1.6% and Lassa entry -8.9%.
Screening CCN1C[C@]2(COC)CC[C@H](OC)[C@@]34C5C[C@@H]6[C@@H](OC)C[C@@]7(OCO[C@@]7([C@@H](O)C23)[C@@H]14)C5[C@H]6OC (some centres not stated) returned Marburg entry 2.3% and Lassa entry -3.5%.
CCCC1OC2CC3C4CCC5=CC(=O)C=CC5(C)C4C(O)CC3(C)C2(C(=O)CO)O1 (configuration not stated) was read as Marburg entry inconclusive and Lassa entry -17.7%.
